25 molecules from ChEMBL document CHEMBL4296182, “CO-ADD screening of NIH NCI Diversity Set V” can be followed below.

The subject of assay [1] is Staphylococcus aureus. Kind of assay: Antibacterial activity against Staphylococcus aureus MRSA ATCC 43300 (CO-ADD:GP_020); MIC in CAMBH media using NBS plates, by Resazurin F(560/590). The assay is classed as functional. The note with it: Concentration 20 uM, ASSAY_TEST Inhibition of Bacterial Growth, detection method Resazurin, Fluorescence (ex560/em590), MEDIA CAMHB, plate type 384well, CORNING #3640, time 18 hr.

Assay [2] relates to Acinetobacter baumannii. Put plainly: Antibacterial activity against Acinetobacter baumannii ATCC 19606 (CO-ADD:GN_034); MIC in CAMBH media using NBS plates, by Resazurin F(560/590). In kind it is functional. The note with it: Concentration 20 uM, ASSAY_TEST Inhibition of Bacterial Growth, detection method Resazurin, Fluorescence (ex560/em590), MEDIA CAMHB, plate type 384well, CORNING #3640, time 18 hr.

In assay [3] the test system is Escherichia coli. Kind of assay: Antibacterial activity against Escherichia coli ATCC 25922 (CO-ADD:GN_001); MIC in CAMBH media using NBS plates, by Resazurin F(560/590). As to conditions: Concentration 20 uM, ASSAY_TEST Inhibition of Bacterial Growth, detection method Resazurin, Fluorescence (ex560/em590), MEDIA CAMHB, plate type 384well, CORNING #3640, time 18 hr. In kind it is functional. Background: Alamar Blue is a resazurin reagent that responds to reducing activity.

For assay [4], the system named is Klebsiella pneumoniae. As to conditions: Concentration 20 uM; ASSAY_TEST Inhibition of Bacterial Growth; detection method Absorption (OD600); MEDIA CAMHB; plate type 384well; NBS; CORNING #3640; time 18 hr.
For assay [5], the system named is Candida albicans. The note with it: 20 µM.
Assay [6] relates to Cryptococcus neoformans. As to conditions: Concentration 20 uM; ASSAY_TEST Inhibition of Fungal Growth; detection method Resazurin; Absorption (OD600-OD570); plate type 384well; NBS; CORNING #3640.

For part of these data: Potency and affinity values are given separately.

The term Inhibition denotes the drop in the measured response relative to a control, in per cent. As for `O=C1Cc2cccc(O)c(=O)c2C(=O)O1`, the Inhibition in assay [1] is 18.22%; in assay [2], 9.21%; in assay [3] it was 9.09%; in assay [4], 8.59%; in assay [5], 1.02%; in assay [6], -4.33%.
With `O=C(Nc1cccc([N+](=O)[O-])c1)c1cccc(C(=O)Nc2cccc([N+](=O)[O-])c2)c1`, the Inhibition in assay [1] is -2.9%; in assay [2] it was 3.66%; in assay [3] it was 1.98%; in assay [4], 5.84%; in assay [5], -0.13%; in assay [6] it was 37.96%.
Consider `CC1=CC(C)(C(Cl)(Cl)Cl)C(C)=C/C1=N/O` (stereo not given), for which the Inhibition in assay [1] is 1.65%; in assay [2] it was -20.29%; in assay [3] it was 8.83%; in assay [4], 12.76%; in assay [5] it was 4.85%; in assay [6] it was -11.97%.
Take `COc1ccc2c3c([nH]c2c1)[C@H]1C[C@H]2[C@H](C[C@@H](O)[C@H](OC)[C@H]2CO)CN1CC3`: the Inhibition in assay [1] is 17.92%; in assay [2] it was 7.85%; in assay [3], -1.49%; in assay [4] it was 7.11%; in assay [5], -0.63%; in assay [6], -8.29%.
Consider `O=C(O)Cc1sc(O)nc1O`, for which the Inhibition in assay [1] was 3.49%; in assay [2] it was -13.46%; in assay [3], 1.48%; in assay [4] it was 28.66%; in assay [5], 28.5%; in assay [6], -2.77%.
In the case of `Cc1cc(-c2ccc(N3C(=O)CC4(CCCC4)C3=O)c(C)c2)ccc1N1C(=O)CC2(CCCC2)C1=O`, the Inhibition was 2.65% in assay [1]; -13.47% in assay [2]; 9.87% in assay [3]; -0.13% in assay [4]; 4.32% in assay [5]; -5.08% in assay [6].
In the case of `Cn1cnc2ncnn2c1=S`, the Inhibition in assay [1] is 0.31%; in assay [2], -8.2%; in assay [3] it was -1.17%; in assay [4] it was -0.39%; in assay [5] it was 2.7%; in assay [6] it was -8.45%.
For `Cn1c([N+](=O)[O-])cnc1N1CCN(c2nncs2)C1=O`, the Inhibition is 0.67% in assay [1]; -10.23% in assay [2]; 2.52% in assay [3]; 15.88% in assay [4]; 1.82% in assay [5]; -10.17% in assay [6].
Consider `Nc1ccc(-c2nc3nc(N)nc(N)c3nc2-c2ccc(N)cc2)cc1`, for which the Inhibition was 11.99% in assay [1]; -8.41% in assay [2]; -0.05% in assay [3]; 5.53% in assay [4]; 0.39% in assay [5]; -7.52% in assay [6].
Consider `CC(C)Cc1nnc(N)s1`, for which the Inhibition in assay [1] is 5.28%; in assay [2] it was -16.63%; in assay [3] it was 6.53%; in assay [4] it was 28.97%; in assay [5], 1.43%; in assay [6], -13.23%.
Turning to `c1ccc(-c2ccc(-c3nccc4ccccc34)[nH]2)cc1`, the Inhibition in assay [1] was -4.96%; in assay [2] it was -13.85%; in assay [3], 6.1%; in assay [4], 4.74%; in assay [5], 14%; in assay [6], -7.81%.
Take `Cl.Nc1ncnc2c(C3OC(CO)C(O)C3O)c[nH]c12` (stereo not given): the Inhibition is 3.2% in assay [1]; 11.32% in assay [2]; -11.86% in assay [3]; 9.96% in assay [4]; 2.09% in assay [5]; -0.14% in assay [6].
Turning to `CN(C)CCCN1c2ccc3ccccc3c2Sc2cccc(Cl)c21`, the Inhibition was -10.96% in assay [1]; 0.47% in assay [2]; 9.47% in assay [3]; 8.34% in assay [4]; 0.69% in assay [5]; 12.55% in assay [6].
As to `Cc1c([N+](=O)[O-])oc2c1C(=O)NCCC2`, the Inhibition in assay [1] is 15.45%; in assay [2], 5.11%; in assay [3], 5.84%; in assay [4] it was 9.17%; in assay [5], 2.94%; in assay [6] it was -11.37%.
For the molecule `Cc1nc2ccccc2c(N)c1-c1cc(C)c2c(C)nc3ccccc3c2n1`, the Inhibition in assay [1] was -4.42%; in assay [2], 8.74%; in assay [3], -14.9%; in assay [4], 5.08%; in assay [5], 2.89%; in assay [6], 18.77%.
As for `O=C(O)C(Cc1ccccc1N(CCO)CCO)N1C(=O)c2ccccc2C1=O` (stereo not given), the Inhibition in assay [1] was 11.82%; in assay [2], 6.12%; in assay [3], 3.59%; in assay [4], 11.57%; in assay [5], 0.11%; in assay [6], -6.78%.
Regarding `CC1CN(CCN2CC(C)N(C=O)CC2C)C(C)CN1C=O` (stereo not given), the Inhibition in assay [1] is -7.66%; in assay [2], -6.52%; in assay [3], -13.71%; in assay [4] it was 5.89%; in assay [5], 1.99%; in assay [6] it was 25.73%.
Take `Oc1c(Cl)cc(Cl)cc1C1Nc2ccccc2-n2cccc21` (stereo not given): the Inhibition in assay [1] was 8.71%; in assay [2], 9.53%; in assay [3] it was -0.55%; in assay [4], 11.09%; in assay [5], 1.7%; in assay [6], -0.72%.
On to `CSc1nc(N)c(C(=O)NC2CCCCC2)s1`, for which the Inhibition in assay [1] was 30.14%; in assay [2] it was -5.51%; in assay [3], 5.05%; in assay [4], 13.28%; in assay [5], 8.55%; in assay [6], -3.08%.
Regarding `CS/C(=C\c1ccc(C(=O)c2ccc(C)cc2)n1C)[S+](C)[O-]` (stereo not given), the Inhibition in assay [1] came out at 7.5%; in assay [2], 7.53%; in assay [3], 1.09%; in assay [4], 18.35%; in assay [5], 3.75%; in assay [6], 1.32%.
For the molecule `CCCCCCCC1(C)NC(=O)NC1=O` (stereo not given), the Inhibition is 7.54% in assay [1]; 3.29% in assay [2]; 6.05% in assay [3]; 5.77% in assay [4]; 0.59% in assay [5]; -12.36% in assay [6].
As to `C(=N\N=c1/nnn(Cc2ccccc2)[nH]1)/c1ccccc1`, the Inhibition in assay [1] is 11.96%; in assay [2] it was -3.55%; in assay [3], 3.73%; in assay [4], 9.14%; in assay [5] it was 6.47%; in assay [6], -8.48%.
As for `Cc1cccc2cc3cccc(C)c3nc12`, the Inhibition in assay [1] was -5.52%; in assay [2], -11.71%; in assay [3], -1.48%; in assay [4], 1.32%; in assay [5] it was 0.25%; in assay [6], -5.61%.
On to `O=C(O)c1ccccc1C(=O)Nc1cccc([N+](=O)[O-])c1`, for which the Inhibition in assay [1] is -4.11%; in assay [2], -9.98%; in assay [3], -2.38%; in assay [4], 3.82%; in assay [5], 3.86%; in assay [6], -3.03%.
Take `COC(=O)c1cc(C)c(C)cc1NC1OC(CO)C(O)C1O` (stereo not given): the Inhibition in assay [1] is -3.53%; in assay [2], 7.51%; in assay [3], -12.77%; in assay [4] it was 12.31%; in assay [5] it was 6.05%; in assay [6] it was -3.92%.
